Pf apPOL block – Pf-apPOL DNA polymerase inhibition; AID 1794808; inhibition, % at 10 µM; actives 0.25% (n = 210,000); Recombinant Pf-apPOL, molecular beacon fluorescence, 1.5 h
mHTT-CaM PPI inh – inhibitors of human mutant huntingtin-calmodulin interaction; P42858; AlphaScreen His-mHTT/GST-CaM binding, luminescence; inhibition, % at 15 µM; actives 3.6% (n = 190,000);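 further: 0% = both proteins with DMSO and 100% = one protein alone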
The depositor's hits bear a star. Rows were chosen to be rich in hits. Some 3.5% of all compounds tested hit in one or more screens of this group. No stated cut-off is given here; in the data, active means inhibition above about 50%; inactive means the rest.

Screening O=S(=O)(Nn1cnnc1)c1ccc2c(c1)OCCO2 returned Pf apPOL block 4.1 and mHTT-CaM PPI inh 18.6.
Screening CCCn1cc(CNC(=O)C2CCc3sc(C(=O)N(C)C)cc3C2)c(C)n1 (centres undefined) returned Pf apPOL block -8.1 and mHTT-CaM PPI inh -2.7.
For N#Cc1c(-c2ccc3c(c2)OCO3)nc(N2CCCCC2)[nH]c1=O the results were Pf apPOL block 4.7 and mHTT-CaM PPI inh 62.0*.
For COc1ccc(-c2csc3c(=O)n(CCOc4ccccc4)cnc23)cc1 the results were Pf apPOL block -3.5 and mHTT-CaM PPI inh -29.0.
`O=C(c1ccc(S(=O)(=O)c2cccc(Cl)c2)c([N+](=O)[O-])c1)N1CCOCC1` gave Pf apPOL block -9.9 and mHTT-CaM PPI inh 9.0.
`O=C(Nc1ccc([N+](=O)[O-])cc1Br)c1ccco1` gave Pf apPOL block 2.4 and mHTT-CaM PPI inh 4.6.
`CCOC(=O)Cc1ccc(NC(=O)N2CCCC2c2ccc(F)cc2)cc1` (centres undefined) gave Pf apPOL block -5.7 and mHTT-CaM PPI inh -1.8.
CCC(C)NC(=O)c1c(Cl)ccc(Cl)c1OC (centres undefined) was read as Pf apPOL block -5.6 and mHTT-CaM PPI inh -4.9.
Screening O=C(Nc1cc(Cl)cc(Cl)c1)c1ccc(F)c(S(=O)(=O)NCCc2ccccc2)c1 returned Pf apPOL block 38.9 and mHTT-CaM PPI inh 40.0.
`CCc1ccccc1NC(=O)c1ccc(C(C)(C)C)cc1` gave Pf apPOL block -0.2 and mHTT-CaM PPI inh -8.7.
`COc1ccc(C2CC(=O)C3=C(C2)Nc2ccccc2NC3c2ccc(C(F)(F)F)cc2)cc1` (centres undefined) gave Pf apPOL block 2.3 and mHTT-CaM PPI inh 53.0*.
For CC1CCN(C(=O)c2cnn3ccc(C4CCN(C(=O)c5ccccc5F)CC4)cc23)CC1 the results were Pf apPOL block -5.7 and mHTT-CaM PPI inh 12.1.
For COc1cccc(C2CC(c3ccc(Br)cc3)=NN2C(=O)c2ccncc2)c1OC (centres undefined) the results were Pf apPOL block -4.8 and mHTT-CaM PPI inh 61.0*.
c1coc(CNc2ccc3c(c2)OCO3)c1 was read as Pf apPOL block 1.8 and mHTT-CaM PPI inh 71.4*.
For COc1ccccc1C1=NN(C(=O)CN2CCCCC2)C(c2cccc(F)c2)C1 (centres undefined) the results were Pf apPOL block -6.1 and mHTT-CaM PPI inh 20.6.
CC(C)C(=O)N1CCCN(c2ccc(NC(=O)C3CC3)cn2)CC1 was read as Pf apPOL block -4.2 and mHTT-CaM PPI inh 3.5.
For COc1ccc([N+](=O)[O-])cc1NC(=O)C1CCCCC1 the results were Pf apPOL block -1.9 and mHTT-CaM PPI inh -2.4.
O=C1NC2(CCN(Cc3ccc(F)cc3Cl)CC2)N=C1c1ccccc1 was read as Pf apPOL block 7.2 and mHTT-CaM PPI inh 2.4.
CCOc1ccc(S(=O)(=O)N=C2C=C(Nc3cccc(C)c3)C(=O)c3ccccc32)cc1 was read as Pf apPOL block 1.9 and mHTT-CaM PPI inh 82.0*.
Screening Cc1ccccc1S(=O)(=O)N1CCc2c(c(COCc3ccccc3)nn2C)C1 returned Pf apPOL block 3.0 and mHTT-CaM PPI inh 59.6*.
Screening Cc1ccnc(N2CCC(C(=O)N3CCN(c4cccc(C(F)(F)F)c4)CC3)CC2)n1 returned Pf apPOL block -1.9 and mHTT-CaM PPI inh 6.4.
Screening COCCC(=O)N1CCc2nc(-c3ccccc3)ncc2C1 returned Pf apPOL block -1.0 and mHTT-CaM PPI inh 4.6.
`COc1ccc(N2CCN(CC(O)COc3ccc(C)c(C)c3)CC2)cc1` (centres undefined) gave Pf apPOL block -0.5 and mHTT-CaM PPI inh 36.4.
`Cc1ccccc1CNC(=O)C1(C)CCCN(C(=O)Nc2cccc(F)c2)C1` (centres undefined) gave Pf apPOL block 3.6 and mHTT-CaM PPI inh -4.0.
`O=C(Nc1c2c(nn1-c1cccc(Cl)c1)CSC2)c1ccc(Cl)c([N+](=O)[O-])c1` gave Pf apPOL block -2.0 and mHTT-CaM PPI inh 6.0.
O=C(NC(c1cccs1)c1cc([N+](=O)[O-])c2cccnc2c1O)C1CCCCC1 (centres undefined) was read as Pf apPOL block -6.1 and mHTT-CaM PPI inh 47.0.
`COc1nccnc1NS(=O)(=O)c1ccc(NC(=O)COc2cc(C)c(Cl)c(C)c2)cc1` gave Pf apPOL block 9.1 and mHTT-CaM PPI inh 50.0*.
For Cc1ccc(-c2ccc(/C=C3\C(=O)NN(c4ccc(F)cc4)C3=O)o2)c([N+](=O)[O-])c1C the results were Pf apPOL block 6.4 and mHTT-CaM PPI inh 40.0.
`CSc1ncc(-c2nnc(SCC(=O)Nc3ccc(Cl)cc3)n2C)n1C` gave Pf apPOL block -6.4.
Cc1cc(C)cc(C(=O)N2CCCN(Cc3nc4ccccc4o3)CC2)c1 was read as Pf apPOL block 3.2 and mHTT-CaM PPI inh 34.5.
CN(CCCNC(=O)C1CCc2nc(N3CCCCC3)ncc2C1)c1ccccc1 (centres undefined) was read as Pf apPOL block -5.4 and mHTT-CaM PPI inh 36.4.
CN(CC(=O)Nc1cccc(Cl)c1)S(=O)(=O)c1ccc2[nH]c3c(c2c1)CCCC3 was read as Pf apPOL block -0.6 and mHTT-CaM PPI inh 54.8*.
For COc1ccccc1/C=C/C=c1\sc2nc(=O)c(Cc3ccccc3)nn2c1=O the results were Pf apPOL block -5.1 and mHTT-CaM PPI inh 51.0*.
CCOc1c(Br)cc(C2Nc3ccc([N+](=O)[O-])cc3C3C=CCC32)cc1OC (centres undefined) was read as Pf apPOL block -4.8 and mHTT-CaM PPI inh 58.0*.
CC(Oc1cccc2cccnc12)C(=O)O (centres undefined) was read as Pf apPOL block -1.6 and mHTT-CaM PPI inh 2.2.
CCOc1ccc(/C=C2\C(=O)ON=C2C)cc1OC was read as Pf apPOL block 0.7 and mHTT-CaM PPI inh 64.0*.
Screening CCN1c2cc(C)ccc2-n2cccc2C12CCN(C(=O)NC(C)C(=O)OC)CC2 (centres undefined) returned Pf apPOL block -2.0 and mHTT-CaM PPI inh 67.7*.
Screening COc1ccc(CC(C)(O)CNC(=O)c2ccc3nsnc3c2)cc1 (centres undefined) returned Pf apPOL block 3.5 and mHTT-CaM PPI inh -1.9.
OCC#CC(O)c1sc(Cl)c(Cl)c1Cl (centres undefined) was read as Pf apPOL block 3.2 and mHTT-CaM PPI inh -4.0.
`CC1(C)Oc2ccc(Cl)cc2C2CC(c3ccc(F)cc3)=NN21` (centres undefined) gave Pf apPOL block -18.3 and mHTT-CaM PPI inh 50.0.
Screening O=C1CC(c2ccc3c(c2)OCO3)Sc2nc(-c3ccccc3)nn21 (centres undefined) returned Pf apPOL block -7.5 and mHTT-CaM PPI inh 1.0.
Screening COc1ccc(CC(=O)NCc2ccc(F)cc2)cc1OC returned Pf apPOL block -3.6 and mHTT-CaM PPI inh -4.0.
Screening Fc1cccc(CN2CCc3nc(N4CCN(c5ccccn5)CC4)ncc3C2)c1F returned Pf apPOL block -7.4 and mHTT-CaM PPI inh 29.0.
For COc1ccc(OC)c(CN2CCc3nc(Nc4ccc(F)cc4)ncc3C2)c1 the results were Pf apPOL block -2.0 and mHTT-CaM PPI inh 61.2*.
For Cn1nc(C(=O)NCc2ccc(Cl)cc2)c2c1CCN(C(=O)Cc1ccccc1)C2 the results were Pf apPOL block 2.5 and mHTT-CaM PPI inh 94.8*.
`COc1ccc(NC(=O)c2ccc(-c3ccc(Cl)cc3)o2)cc1OC` gave Pf apPOL block -17.5 and mHTT-CaM PPI inh 59.4*.
CC(C)(Oc1ccc(Cl)cc1)C(=O)N1CC(c2nc(-c3ccccn3)no2)C1 was read as Pf apPOL block 4.7 and mHTT-CaM PPI inh -0.3.
Screening Cc1cccc(CS(=O)(=O)N2CC(c3nc(Cc4ccccc4)no3)C2)c1 returned Pf apPOL block -8.3 and mHTT-CaM PPI inh -12.9.

High-throughput results: PubChem BioAssay, University of Kansas High Throughput Screening Laboratory
